An excerpt weighted towards active compounds, which were near 3.4% of everything screened.
AmpC inh detg = AmpC beta-lactamase inhibition with detergent present; P00811; AmpC hydrolysis of nitrocefin, absorbance 480 nm, 0.01% Triton; Potency, µM (titrated, usually from 114 µM), usual class: inhibitors; 0.041% of 370,000 active; note: nearly all actives have a fitted effect of over 25% in size
Target sequence (P00811 whole entry, looked up): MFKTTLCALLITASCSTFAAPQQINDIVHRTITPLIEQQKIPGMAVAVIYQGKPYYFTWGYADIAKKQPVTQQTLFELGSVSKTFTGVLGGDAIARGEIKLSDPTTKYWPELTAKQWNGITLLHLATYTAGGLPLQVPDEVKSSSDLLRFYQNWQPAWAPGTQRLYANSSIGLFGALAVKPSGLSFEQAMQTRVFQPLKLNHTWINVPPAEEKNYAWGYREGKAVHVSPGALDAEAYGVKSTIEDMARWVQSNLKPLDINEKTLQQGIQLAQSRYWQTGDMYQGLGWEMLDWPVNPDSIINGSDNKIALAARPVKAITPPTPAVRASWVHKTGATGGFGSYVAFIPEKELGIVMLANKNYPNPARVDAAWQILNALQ
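AmpC (5.3 nM in the dispensed reagent) in 20 mM phosphate pH 7.0 with 0.01% (detergent screen) or 0.0001% Triton X-100 was preincubated with compounds for 15 min at room temperature. Nitrocefin was then added from an 800 uM solution, and hydrolysis was followed at 480 nm.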
AmpC no deterg = inhibitors of E. coli AmpC beta-lactamase without detergent | Potency, µM (highest dose often 57.1 µM), hits mostly inhibitors | P00811 | AmpC nitrocefin hydrolysis, absorbance 480 nm, 0.0001% Triton | 0.52% of 330,000 active; note: nearly all actives have a fitted effect of over 20% in size
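AmpC (5.3 nM in the dispensed reagent) in 20 mM phosphate pH 7.0 with 0.01% (detergent screen) or 0.0001% Triton X-100 was preincubated with compounds for 15 min at room temperature. Nitrocefin was then added from an 800 uM solution, and hydrolysis was followed at 480 nm.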
Giardia FBPA inh = blocks Giardia fructose-bisphosphate aldolase activity | Potency, µM (series often up to 59.6 µM), hits mostly inhibitors | purified Giardia FBPA | AID 2451 | A8B2U2 | 0.71% of 290,000 active; note: nearly all actives have a fitted effect of over 55% in size
Target sequence (A8B2U2 whole entry, looked up): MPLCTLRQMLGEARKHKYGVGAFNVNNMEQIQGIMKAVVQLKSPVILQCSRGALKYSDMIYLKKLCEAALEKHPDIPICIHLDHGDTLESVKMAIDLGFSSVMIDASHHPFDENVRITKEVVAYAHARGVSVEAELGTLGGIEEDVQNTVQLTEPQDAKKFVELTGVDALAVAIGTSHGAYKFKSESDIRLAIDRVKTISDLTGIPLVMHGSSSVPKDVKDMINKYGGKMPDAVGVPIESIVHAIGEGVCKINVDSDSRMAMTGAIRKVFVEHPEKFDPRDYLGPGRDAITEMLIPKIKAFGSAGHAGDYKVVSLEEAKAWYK
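40 nM FBPA preincubated 10 min at RT with compound (up to 57.5 uM final), then substrate plus GAPDH/TPI/NAD/arsenate coupling and diaphorase/resazurin added. Fluorescence read after 20 min at RT, 525/598 nm.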
RE007 growth inh = less growth of the S. pombe RE007 Vpr strain | Potency, µM (highest dose often 92.2 µM), usual class: inhibitors | S. pombe RE007 Vpr strain, BacTiter-Glo ATP luminescence, 24 h | AID 651644 | 0.21% of 360,000 active; active = well fitted falling curve with a large enough effect; inconclusive = small, poorly fitted or top-dose-only effect; inactive = no such curve, though single readings can be large or run the other way; note: nearly all actives have a fitted effect of over 50% in size
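Fission yeast strain RE007, carrying one chromosomally integrated HIV-1 vpr copy, was seeded at OD 0.01 in PMG+AL medium with 23 nL pinned compound. After 24 h at 30 °C and 99% humidity, viability was read by BacTiter-Glo luminescence.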
Sm TGR inh = S. mansoni TGR enzyme inhibition; purified TGR, DTNB reduction, TNB absorbance 405 nm; Potency, µM (series often up to 114 µM), usual class: inhibitors; 3% of 360,000 active; AID 485364; note: nearly all actives have a fitted effect of over 60% in size
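First, TGR (20 nM dispensed) and NADPH were mixed with compound. Second, a 15 min room-temperature incubation followed. Third, further NADPH and then DTNB were added to start the reaction. Finally, TNB absorbance was monitored kinetically.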
Large screens that a line does not name were inactive. Unless noted, calls come from the whole dose curve; as a rule, active = well fitted curve in the direction sought with a large enough effect; inconclusive = small, poorly fitted or top-dose-only effect, or another doubt; inactive = no such curve, though single readings can be large; an effect the other way counts as inactive or inconclusive.

O=C1CC(N2CCN(c3ccc(Cl)cc3)CC2)C(=O)N1c1ccc(F)cc1 (stereo not given)	Sm TGR inh inconclusive
Oc1ccc(/C=N/N2CCCCC2)c(O)c1O	Giardia FBPA inh 2.82µM, Sm TGR inh 35.5µM
COc1ccc(C(c2c(C)n(C)n(-c3ccccc3)c2=O)c2c(C)n(C)n(-c3ccccc3)c2=O)cc1O	none (no result: RE007 growth inh)
Cc1cc(C)nc(NC(=O)c2ccc(Br)cc2)n1	none
O=C(c1ccco1)N1CCN(C(=O)c2cc(-c3ccccn3)nc3ccc(Cl)cc23)CC1	Sm TGR inh 7.94µM
O=S(=O)(Nc1nc2n(n1)C(c1ccccc1)C=C(c1ccc(Cl)cc1)N2)c1ccccc1 (stereo not given)	Sm TGR inh 45µM (no result: AmpC no deterg, Giardia FBPA inh, RE007 growth inh)
Cc1cc(C)nc(NC(=NCc2ccc3c(c2)OCO3)NC(=O)Nc2ccccc2)n1	Sm TGR inh 1.41µM (no result: AmpC no deterg)
CCn1c(=O)c2cc(C(=O)N3CCN(C)CC3)sc2c2ccccc21	AmpC no deterg 0.63µM
C/C=C(/C)C(=O)OC1C(OC(C)=O)[C@@]2(CO)C(O)C[C@@]3(C)C(=CCC4[C@@]5(C)CCC(OC6OC(C(=O)O)[C@@H](O[C@@H]7OC(CO)C(O)C(O)C7O)C(O)[C@H]6O[C@@H]6OC(CO)C(O)C(O)C6O)[C@](C)(CO)C5CC[C@@]43C)C2CC1(C)C (stereo not given in full)	none (no result: AmpC inh detg, AmpC no deterg, RE007 growth inh, Sm TGR inh)
COc1ccc(C(=O)NNC(=O)c2ccccn2)cc1	RE007 growth inh 10µM
Cc1sc2ncnc(OCC(=O)N3CC(=O)Nc4ccccc43)c2c1C	none
Cc1ccc(N2C(=O)/C(=C/c3ccc(CN(CCC#N)S(C)(=O)=O)o3)C(=O)NC2=S)cc1	Giardia FBPA inh inconclusive, Sm TGR inh 2.82µM
Cc1c(C2(c3c(C)n(C)n(-c4ccccc4)c3=O)C(=O)Nc3ccc(F)cc32)c(=O)n(-c2ccccc2)n1C	none
CC(C)CC(OC(=O)c1ccco1)C(=O)NC1CCCCC1 (stereo not given)	AmpC inh detg 31.6µM
Cc1cc(-n2c(C)c3c(C)nnc(C)c3c2C)ccc1N	AmpC inh detg inconclusive
COC(CNC(=O)c1ccc2c3c(onc13)-c1ccccc1C2=O)OC	Giardia FBPA inh inconclusive, RE007 growth inh inconclusive, Sm TGR inh 12.6µM
CCn1nc(C)c(Br)c1C(=O)Sc1ccccc1Cl	Sm TGR inh 8.9µM
Oc1cccc(/C=N/N2CCCCC2)c1O	Sm TGR inh inconclusive
CCCOc1ccc(CN(C)c2ncnc(N)n2)cc1	AmpC inh detg inconclusive
Cc1cccc(N2CCN(c3nc4nonc4nc3N3CCSCC3)CC2)n1	none
Cc1nn(C(C)C(=O)NC2C(=O)N3C(C(=O)O)=C(CSc4nnnn4C)CSC23)cc1Cl (stereo not given)	Giardia FBPA inh inconclusive, Sm TGR inh 2.24µM
COc1ccc(-n2ccc(-c3nn(-c4cccc(C(F)(F)F)c4)ccc3=O)n2)cc1	none
COC(=O)CCCC1=CC2=CC(=O)C(C)(OC(=O)C3CCCC3)C(=O)C2=CO1 (stereo not given)	Giardia FBPA inh inconclusive
O=C(CCCCCn1c(SCC(=O)c2ccccc2)nc2ccccc2c1=O)NCc1ccco1	AmpC inh detg inconclusive
COc1ccc(/C=C/C(=O)Nc2nc3n(n2)C(c2ccccc2)C=C(c2ccccc2)N3)cc1 (stereo not given)	none (no result: AmpC no deterg, Giardia FBPA inh, RE007 growth inh)
CCOc1ccc(C2C(C(=O)/C=C/c3ccco3)=C(O)C(=O)N2CCN2CCOCC2)cc1OC (stereo not given)	Giardia FBPA inh 7.92µM, Sm TGR inh 5.01µM
Cc1ccc2cc(CN(Cc3ccc4c(c3)OCO4)Cc3nnnn3Cc3ccco3)c(=O)[nH]c2c1	Sm TGR inh inconclusive
CC1(C)Cc2nc3oc4c(NCc5ccccc5)ncnc4c3cc2CO1	none
CC(C)c1ccc(C2(C)NC(=O)N(C(C)C(=O)Nc3ccc(N4CCOCC4)cc3)C2=O)cc1 (stereo not given)	none (no result: Giardia FBPA inh)
CN(C)c1ccc(C(=O)/C=C/c2cccnc2)cc1	none
CCOC(=O)C(NS(=O)(=O)c1ccccc1)(C(F)(F)F)P(=O)(OC(C)C)OC(C)C (stereo not given)	Sm TGR inh 35µM
CC(C)C(=O)NC(NC(=S)Nc1cccc2cccnc12)C(Cl)(Cl)Cl (stereo not given)	AmpC no deterg 10µM (no result: Giardia FBPA inh)
COCC(=O)N1CCC2(CC1)CCN(C(=O)Nc1ccc(OC)cc1)CC2	none (no result: AmpC inh detg, AmpC no deterg, RE007 growth inh, Sm TGR inh)
CSc1nc2ccccc2n1CC(=O)N1CCCCC1	none
Cc1cccc2c3c(ccc12)C1=C(C(=O)C3=O)[C@@H](C)CO1	Giardia FBPA inh 7.1µM (no result: AmpC inh detg, AmpC no deterg, RE007 growth inh, Sm TGR inh)
O=C(NC1CCCCCC1)c1ccc(CS(=O)Cc2cccc(Cl)c2)o1 (stereo not given)	Sm TGR inh 56µM (no result: Giardia FBPA inh)
COc1ccc(C(CNC(=O)c2cc(C)oc2C)N2CCOCC2)cc1 (stereo not given)	Sm TGR inh 28.2µM
CCOC(=O)N1CCN(c2cc(NCCC(=O)O)c3c4c(onc24)-c2ccccc2C3=O)CC1	Giardia FBPA inh 5.61µM, RE007 growth inh inconclusive, Sm TGR inh inconclusive
CCOc1ccc(C=NNc2ccc(S(=O)(=O)Nc3ccccc3C(=O)O)cc2[N+](=O)[O-])cc1	AmpC no deterg 28µM (no result: AmpC inh detg, Giardia FBPA inh, Sm TGR inh)
N#CCC1c2ccccc2CCN1C(=O)Nc1cccc(C(F)(F)F)c1 (stereo not given)	none
O=C(COC(=O)c1ccccc1O)Nc1cccc(S(=O)(=O)NC2=NCCCCC2)c1	none
CCN1CCN(C(c2cccnc2)c2c(NC(=O)c3ccco3)sc(C)c2C)CC1 (stereo not given)	AmpC inh detg inconclusive, Sm TGR inh 20µM (no result: Giardia FBPA inh)
O=C(NCC1CCCO1)c1ccc(-c2cccc(C(F)(F)F)c2)o1 (stereo not given)	none (no result: Giardia FBPA inh)
Cc1ccc(-n2c(N)c(C(=O)N3CCOCC3)sc2=S)cc1	AmpC inh detg inconclusive
COc1ccc2cc3c(N)c(C(=O)NCc4ccco4)sc3nc2c1	AmpC no deterg 0.32µM
O=C(CCl)Nc1cc(S(=O)(=O)N2CCCCCC2)ccc1Cl	Sm TGR inh 16µM
O=C(CN(Cc1ccccc1)C(=O)c1csnn1)NCc1ccc2c(c1)OCO2	none (no result: Giardia FBPA inh)
Cc1cc(=O)oc2ccc(OCC(=O)N(Cc3ccc(F)cc3)Cc3ccco3)cc12	Sm TGR inh 17.8µM
COc1ccc(C(=O)C2CCCN(C(=O)C3CCOCC3)C2)c(C)c1 (stereo not given)	none
COc1ccc(/C(O)=C/C(=O)C(=O)NNC(=O)c2ccccc2)cc1	Giardia FBPA inh inconclusive, Sm TGR inh 14.1µM
CCOc1cc(CNc2ccc(S(N)(=O)=O)cc2)cc(Cl)c1OC	AmpC inh detg inconclusive
O=C(/C=C/c1cccnc1)c1ccc(F)c(F)c1	Sm TGR inh 28.2µM
COc1cc(/C=N/Nc2ccc([N+](=O)[O-])cc2S(=O)(=O)N2CCOCC2)cc(OC)c1OC	none
Oc1ccc(CN2CCN(Cc3ccccc3)CC2)c2cccnc12	none
CCOC(=O)C1C2C=CC3(CN(Cc4ccco4)C(=O)C13)O2 (stereo not given)	Sm TGR inh 32µM
Cc1ccc(-n2nnnc2SCC(=O)Nc2sccc2C#N)cc1	AmpC inh detg inconclusive
CCOc1ccccc1CN1CCN(Cc2cccc3nonc23)CC1CCO (stereo not given)	none
C=CCSc1nnc(NC(=O)C2=COCCO2)s1	none (no result: Giardia FBPA inh)
COCCCN1C(=O)/C(=C/c2ccc(CNS(=O)(=O)c3ccccc3)o2)C(C(=O)OC)=C1C	Giardia FBPA inh inconclusive, Sm TGR inh 11µM
COc1cc(CNc2cccc(F)c2)cc(Br)c1O	Sm TGR inh 13µM
COc1cccc(CNC(=O)CCC2CCCN(C(=O)c3ccccc3N(C)C)C2)c1 (stereo not given)	Sm TGR inh 79µM (no result: Giardia FBPA inh)
C=CCN(C(=O)CCS(=O)(=O)c1cccc2nsnc12)c1ccccc1	Sm TGR inh 25µM
O=C1C=CC(=O)N1c1ccc(-c2nc3ccccc3o2)cc1	RE007 growth inh 6.3µM (no result: AmpC inh detg, AmpC no deterg, Giardia FBPA inh, Sm TGR inh)
